This experiment addresses T1, CRBN, Q96SW2.
T1 chain: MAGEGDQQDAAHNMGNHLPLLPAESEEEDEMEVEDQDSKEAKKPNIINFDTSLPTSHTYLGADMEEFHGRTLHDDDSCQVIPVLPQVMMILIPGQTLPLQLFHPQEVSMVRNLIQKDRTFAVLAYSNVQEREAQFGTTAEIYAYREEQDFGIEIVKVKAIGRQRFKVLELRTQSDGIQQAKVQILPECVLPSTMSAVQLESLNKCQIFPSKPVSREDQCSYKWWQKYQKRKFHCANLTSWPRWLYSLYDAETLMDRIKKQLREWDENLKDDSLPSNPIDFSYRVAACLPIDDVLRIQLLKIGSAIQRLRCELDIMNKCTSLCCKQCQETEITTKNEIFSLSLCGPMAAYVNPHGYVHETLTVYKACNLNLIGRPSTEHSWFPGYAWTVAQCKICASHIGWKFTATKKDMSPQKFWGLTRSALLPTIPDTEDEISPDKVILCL
Put plainly: log2 fold change of degron read counts, EGFP-low vs EGFP+ sorted cells (limma voom), compound-induced degradation; higher = more compound-induced degradation of the degron-EGFP fusion; degrons are variants of IKZF1/3 zinc finger 2; compound dose not given here. As to conditions: Jurkat, 18 h.

[1] abbreviates: compound: compound 19 (5-tert-butyl-thalidomide).
Where [2] appears, read: compound: compound 22 (5-morpholino-thalidomide).
Setting [3] is: compound: compound 33 (diphenyl IMiD analogue).

Over roughly 8,300 sequences, “log2 fold change of degron read counts, EGFP-low vs EGFP+ sorted cells (limma voom), compound-induced degradation” has its median near -1.1; the highest 2% begin near 3.2. Only a selection was taken, and the highest values are over-represented in it overall.
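Also: pooled lentiviral library of zinc finger degron-EGFP fusions in mCherry-positive Jurkat cells, FACS-sorted after compound exposure, with degron abundance counted by next-generation sequencing.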

B1: 46F_47L_49D_50V_52G_53A_54Y_55F_67L_, Q9UKT9 (peptide)
chain: FLCDVCGAYFTQKGNLLRHIKL
Take B1: the “log2 fold change of degron read counts” value is, setting by setting: under setting [1], -2.05; under setting [2], -2.41; under setting [3], -1.49; (compound: thalidomide) -1.52.

B2: 46F_47S_49N_50V_52G_53A_54R_55F_67L_, Q9UKT9 (peptide)
chain: FSCNVCGARFTQKGNLLRHIKL
B2: the “log2 fold change of degron read counts” value reads like this: under setting [1], 0.49; under setting [2], 0.453; under setting [3], -1.03; (compound: thalidomide) -0.0608.

B3: 46F_47R_49N_50Q_52G_53A_54S_55F_67L_, Q9UKT9 (peptide)
chain: FRCNQCGASFTQKGNLLRHIKL
As for B3, the “log2 fold change of degron read counts” value by setting is: under setting [1], -1.71; under setting [2], -2.14; under setting [3], -0.702; (compound: thalidomide) -1.17.

B4: 46F_47D_49E_50I_52G_53R_54E_55F_67L_, Q9UKT9 (peptide)
chain: FDCEICGREFTQKGNLLRHIKL
Consider B4, for which the “log2 fold change of degron read counts” value under setting [1] is -2.21, the “log2 fold change of degron read counts” value under setting [2] was -2.29, the “log2 fold change of degron read counts” value under setting [3] is -2.42 and the “log2 fold change of degron read counts” value (compound: thalidomide) was -2.31.

B5: 46F_47H_49N_50V_52G_53A_54Q_55F_67L_, Q9UKT9 (peptide)
chain: FHCNVCGAQFTQKGNLLRHIKL
Consider B5, for which the “log2 fold change of degron read counts” value by setting is: under setting [1], -0.612; under setting [2], 0.00036; under setting [3], 0.0621; (compound: thalidomide) -0.871.

B6: 46F_47C_49P_50I_52G_53H_54N_55F_67L_, Q9UKT9 (peptide)
chain: FCCPICGHNFTQKGNLLRHIKL
Turning to B6, the “log2 fold change of degron read counts” value is -2.22 under setting [1], -2.17 under setting [2], -1.7 under setting [3] and -1.28 (compound: thalidomide).

B7: 46F_47Y_49E_50Q_52G_53A_54H_55F_67L_, Q9UKT9 (peptide)
chain: FYCEQCGAHFTQKGNLLRHIKL
For B7, the “log2 fold change of degron read counts” value is -0.125 under setting [1], 0.783 under setting [2], 0.184 under setting [3] and -1.6 (compound: thalidomide).

B8: 46F_47E_49P_50I_52G_53A_54N_55F_67L_, Q9UKT9 (peptide)
chain: FECPICGANFTQKGNLLRHIKL
As for B8, the “log2 fold change of degron read counts” value under setting [1] was 0.136, the “log2 fold change of degron read counts” value under setting [2] was -0.0311, the “log2 fold change of degron read counts” value under setting [3] was 2.92 and the “log2 fold change of degron read counts” value (compound: thalidomide) was 3.27.

B9: 46F_47Y_49P_50I_52G_53A_54N_55F_67L_, Q9UKT9 (peptide)
chain: FYCPICGANFTQKGNLLRHIKL
B9: the “log2 fold change of degron read counts” value came to 3.19 under setting [1], 3.46 under setting [2], 2.38 under setting [3] and 1.52 (compound: thalidomide).

B10: 46F_47F_49P_50I_52G_53A_54N_55F_67L_, Q9UKT9 (peptide)
chain: FFCPICGANFTQKGNLLRHIKL
Consider B10, for which the “log2 fold change of degron read counts” value by setting is: under setting [1], 2.81; under setting [2], 3.66; under setting [3], 1.86; (compound: thalidomide) 1.33.

B11: 46F_47N_49P_50I_52G_53A_54N_55F_67L_, Q9UKT9 (peptide)
chain: FNCPICGANFTQKGNLLRHIKL
Consider B11, for which the “log2 fold change of degron read counts” value worked out at 2.14 under setting [1], 0.903 under setting [2], 0.95 under setting [3] and 0.651 (compound: thalidomide).

B12: 46F_47Q_49P_50I_52G_53A_54N_55F_67L_, Q9UKT9 (peptide)
chain: FQCPICGANFTQKGNLLRHIKL
As for B12, the “log2 fold change of degron read counts” value under setting [1] amounted to 0.555, the “log2 fold change of degron read counts” value under setting [2] was 2.18, the “log2 fold change of degron read counts” value under setting [3] turned out to be 2.19 and the “log2 fold change of degron read counts” value (compound: thalidomide) is 3.58.

B13: 46F_47D_49P_50I_52G_53A_54N_55F_67L_, Q9UKT9 (peptide)
chain: FDCPICGANFTQKGNLLRHIKL
Regarding B13, the “log2 fold change of degron read counts” value was 2.63 under setting [1], 0.285 under setting [2], 2.3 under setting [3] and 2.15 (compound: thalidomide).

B14: 46F_47T_49P_50I_52G_53A_54N_55F_67L_, Q9UKT9 (peptide)
chain: FTCPICGANFTQKGNLLRHIKL
For B14, the “log2 fold change of degron read counts” value stood at 0.0113 under setting [1], 2.63 under setting [2], 1.93 under setting [3] and 2.85 (compound: thalidomide).

B15: 46F_47S_49P_50I_52G_53A_54N_55F_67L_, Q9UKT9 (peptide)
chain: FSCPICGANFTQKGNLLRHIKL
For the sequence B15, the “log2 fold change of degron read counts” value under setting [1] was found to be 2.46, the “log2 fold change of degron read counts” value under setting [2] worked out at 1.78, the “log2 fold change of degron read counts” value under setting [3] turned out to be 1.97 and the “log2 fold change of degron read counts” value (compound: thalidomide) was determined as 1.54.

B16: 46F_47L_49P_50I_52G_53A_54N_55F_67L_, Q9UKT9 (peptide)
chain: FLCPICGANFTQKGNLLRHIKL
On to B16, for which the “log2 fold change of degron read counts” value came to 0.744 under setting [1], 0.272 under setting [2], 1.69 under setting [3] and 1.77 (compound: thalidomide).

B17: 46F_47M_49P_50I_52G_53A_54N_55F_67L_, Q9UKT9 (peptide)
chain: FMCPICGANFTQKGNLLRHIKL
Regarding B17, the “log2 fold change of degron read counts” value is -0.073 under setting [1], 1.2 under setting [2], 2.87 under setting [3] and 1.98 (compound: thalidomide).

B18: 46F_47V_49P_50I_52G_53A_54N_55F_67L_, Q9UKT9 (peptide)
chain: FVCPICGANFTQKGNLLRHIKL
As to B18, the “log2 fold change of degron read counts” value by setting is: under setting [1], 0.327; under setting [2], 2.63; under setting [3], 1.9; (compound: thalidomide) 2.81.

B19: 46F_47R_49P_50I_52G_53A_54N_55F_67L_, Q9UKT9 (peptide)
chain: FRCPICGANFTQKGNLLRHIKL
Consider B19, for which the “log2 fold change of degron read counts” value runs as follows: under setting [1], -0.337; under setting [2], -0.426; under setting [3], 1.12; (compound: thalidomide) 1.57.

The record behind these values is the supplement of paper PMC12645437, “Orthogonal IMiD-Degron Pairs Induce Selective Protein Degradation in Cells” (ACS Chemical Biology, 2025).
